# Unmarked numbers belong to inactive results. Records with an inconclusive call do not appear. Where a call stands in place of a potency, no number is given. Calls of active or inactive are those of the source. Unless noted, calls come from the whole dose curve; as a rule, active = well fitted curve in the direction sought with a large enough effect; inconclusive = small, poorly fitted or top-dose-only effect, or another doubt; inactive = no such curve, though single readings can be large; an effect the other way counts as inactive or inconclusive.
# What was measured:
# [1] = Cellular Toxicity (caspase-3) HepG2 (AID 654);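 note: cells exposed to compound for 16 hours before reading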
# Outline: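 Luminescent Caspase-Glo 3/7 readout after 16 hr compound exposure of human hepatocellular carcinoma HepG2 cells at 37 °C; qHTS concentration-response, normalized DMSO = 0%, 100 uM tamoxifen = 100%; AC50 by standard Hill equation.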
# [2] = Cellular Toxicity (caspase-3) Jurkat (AID 655);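 note: cells exposed to compound for 16 h at 37 °C before reading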
# Outline: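 Caspase 3/7 activation is scored as increased luminescence in Jurkat cells cultured with compound for 16 hours in complete medium. AC50 values come from Hill fits of qHTS concentration-response data normalized to DMSO and 100 uM tamoxifen controls.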
# [3] = Cellular Toxicity (caspase-3) HUV-EC-C (AID 656)
# Outline: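 Read-out: luminescence proportional to caspase 3/7 activity, measured 20 min after adding Caspase-Glo 3/7 reagent. Cells (HUV-EC-C) had received compound for 16 hr at 37°C. Increases relative to DMSO and 100 uM tamoxifen gave concentration-response AC50 values.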
# [4] = Cellular Toxicity (caspase-3) SHSY5Y (AID 657)
# Outline: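 Cells plated and incubated 5 h at 37 °C, dosed over a concentration range, incubated 16 h, then given Caspase-Glo 3/7 reagent for 1 h at room temperature before luminescence reading. Staurosporine (10 uM) defined full stimulation.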
# [5] = Cellular Toxicity (caspase-3) BJ (AID 658); details: Potency: caspase-3 activation
# Outline: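 Plated BJ cells (1000/well) rested 5 hr, received compound for 16 hr at 37 °C, then Caspase-Glo 3/7 reagent for 1 hr at room temperature before luminescence reading.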
# [6] = Cellular Toxicity (caspase-3) MRC-5 (AID 659); details: Potency: caspase-3 activation
# Outline: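 Apoptosis readout in MRC-5 cells: luciferase light generated after caspase 3/7 cleaves a peptide-aminoluciferin substrate, measured post 16 hr compound incubation at 37 °C.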
# [7] = Cellular Toxicity (caspase-3) Mesangial (AID 660); details: Potency: caspase-3 activation;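 note: cells exposed to compound for 16 h before the caspase read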
# Outline: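 Luminescent Caspase-Glo 3/7 readout (aminoluciferin substrate cleavage, 20 min RT) after 16 h compound exposure at 37 °C of normal human mesangial cells. Signal increase normalized between DMSO basal and 100 uM tamoxifen; Hill-equation AC50.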
# [8] = Cellular Toxicity (caspase-3) SK-N-SH (AID 661)
# Outline: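 Luminescent Caspase-Glo 3/7 read-out after 16 hr compound exposure of SK-N-SH neuroblastoma cells at 37 °C. Signal increase normalized to DMSO (basal) and 10 uM staurosporine (100%); AC50 from Hill equation fits of qHTS concentration-response data.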
# [9] = Cellular Toxicity (caspase-3) H-4-II-E (AID 663); details: H-4-II-E rat hepatoma, scaled: DMSO 0%, 100 µM tamoxifen 100%; at 92.2 µM (top of the series);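 note: cells exposed to compound for 16 hr before readout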
# Outline: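 Caspase 3/7 activation measured in H-4-II-E cells in complete culture medium after 16 hr treatment at 37 °C, using luciferase-coupled substrate readout; AC50 values come from Hill-equation fits of normalized concentration-response data.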
# [10] = Cellular Toxicity (caspase-3) Hek293 (AID 664); details: HEK293 caspase-3 activation, DMSO = 0%, 100 µM tamoxifen = 100%; at 92.2 µM (top of the series);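 note: cells exposed to compound for 16 h at 37 °C before readout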
# Outline: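 Luminescent Caspase-Glo 3/7 readout (aminoluciferin release) in HEK293 cells after 16 h compound treatment, 37 °C. Normalization: DMSO = basal, 100 uM tamoxifen = 100% stimulation. Concentration-response fitted with standard Hill equation for AC50.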
# [11] = Cellular Toxicity (caspase-3) Renal Proximal Tubule (AID 667); details: Potency: caspase-3 activation;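 note: cells exposed to compound for 16 hours at 37 °C before detection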
# Outline: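 In qHTS format, rat primary proximal tubule cells seeded at 1000 per well are exposed to compounds for 16 hours at 37 °C. An increase in Caspase-Glo 3/7 luminescence indicates caspase activation.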
# [12] = molecular target: Cytochrome P450 3A4 (Homo sapiens) (UniProt P08684); assay: qHTS Assay for Activators of Cytochrome P450 3A4 (AID 885); note: nearly all actives have a fitted effect of over 65% in size
# Sequence of Cytochrome P450 3A4 (Homo sapiens) (P08684 whole entry, looked up): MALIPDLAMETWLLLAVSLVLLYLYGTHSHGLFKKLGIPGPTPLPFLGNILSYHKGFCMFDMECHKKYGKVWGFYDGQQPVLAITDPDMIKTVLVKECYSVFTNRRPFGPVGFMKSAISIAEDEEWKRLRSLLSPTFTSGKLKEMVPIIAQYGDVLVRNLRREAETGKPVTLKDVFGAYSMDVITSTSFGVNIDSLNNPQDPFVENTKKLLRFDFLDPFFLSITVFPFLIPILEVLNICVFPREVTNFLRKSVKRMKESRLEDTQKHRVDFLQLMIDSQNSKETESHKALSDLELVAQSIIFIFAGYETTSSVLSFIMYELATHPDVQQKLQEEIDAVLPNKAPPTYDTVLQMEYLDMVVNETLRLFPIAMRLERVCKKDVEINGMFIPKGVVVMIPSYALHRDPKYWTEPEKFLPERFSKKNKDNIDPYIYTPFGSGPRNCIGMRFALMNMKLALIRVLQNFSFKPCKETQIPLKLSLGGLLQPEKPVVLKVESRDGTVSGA
# Outline: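 Activators are scored by enhanced luminescence from CYP3A4 conversion of luciferin-PPXE (25uM, equal to KM) to luciferin, after 60 min at RT with an NADPH-regenerating system.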
# [13] = molecular target: Cytochrome P450 2D6 (Homo sapiens) (UniProt P10635); assay: qHTS Assay for Inhibitors and Substrates of Cytochrome P450 2D6 (AID 891); note: potency is the fitted concentration of half-maximal effect; nearly all actives have a fitted effect of over 60% in size
# Sequence of Cytochrome P450 2D6 (Homo sapiens) (P10635 whole entry, looked up): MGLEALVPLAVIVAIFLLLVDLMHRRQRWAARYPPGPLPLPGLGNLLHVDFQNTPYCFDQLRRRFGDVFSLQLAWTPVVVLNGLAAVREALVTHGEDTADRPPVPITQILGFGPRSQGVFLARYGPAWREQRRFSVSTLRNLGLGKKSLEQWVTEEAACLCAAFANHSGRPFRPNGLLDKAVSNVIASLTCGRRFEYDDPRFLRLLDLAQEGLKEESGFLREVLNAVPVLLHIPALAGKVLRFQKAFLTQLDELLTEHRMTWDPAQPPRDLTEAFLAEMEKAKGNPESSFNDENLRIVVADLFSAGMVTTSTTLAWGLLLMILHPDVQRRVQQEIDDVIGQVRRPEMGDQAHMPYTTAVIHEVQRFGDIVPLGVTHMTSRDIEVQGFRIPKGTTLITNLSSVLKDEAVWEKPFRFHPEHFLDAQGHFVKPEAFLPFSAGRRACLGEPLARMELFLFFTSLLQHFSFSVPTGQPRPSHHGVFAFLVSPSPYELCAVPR
# Outline: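 Luminescent read-out of luciferin formed by 5 nM human CYP2D6 demethylating 30 uM Luciferin-ME EGE (Km level) over 60 min at room temperature after NADPH regeneration addition. Data normalized to full inhibition by 1.43 uM quinidine.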
# [14] = Confirmation and Secondary Assay for Modulators of Hemoglobin Beta Chain Splicing at IVS2 654 locus (AID 910);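 note: per-well total GFP intensity by laser scanning cytometry after 2-day treatment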
# Outline: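 HeLa cells stably carrying EGFP interrupted by mutant beta-globin IVS2-654 intron (CMV-driven) were treated with compound for 2 days at 37C; corrected splicing was scored as total peak GFP intensity per well (488 nm excitation, 500-520 nm emission).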
# [15] = molecular target: Cytochrome P450 3A4 (Homo sapiens) (UniProt P08684); assay: qHTS Assay for Inhibitors and Substrates of Cytochrome P450 3A4 (AID 884); note: nearly all actives have a fitted effect of over 50% in size
# Outline: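 Luminescent readout of luciferin produced by CYP3A4 (20 nM) dealkylation of Luciferin-PPXE, 25 uM (its KM). NADPH-driven reaction ran 60 min at RT after 10 min compound preincubation; data scaled to 57 uM ketoconazole as 100% inhibition.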
# [16] = qHTS Assay for Identification of Small Molecule Agonists for Hypoxia Response Element Signaling Pathway (AID 914; active = well fitted activation curve with a large enough effect in the signal ratio, with a control signal flat, not every such curve was filed as active; the % refers to the signal ratio); details: ME-180 (cervical carcinoma) HRE-bla reporter, beta-lactamase ratio, CoCl2, 17 h; hits give high values
# Outline: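 A beta-lactamase reporter under hypoxia response element control in ME-180 cells served as the system. Compound titrations plus EC50 CoCl2 ran 17 h at 37 degrees Celsius; AC50 values were fitted from %Activity.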
# [17] = molecular target: Cytochrome P450 2C19 (Homo sapiens) (UniProt P33261); assay: qHTS Assay for Inhibitors and Substrates of Cytochrome P450 2C19 (AID 899); note: nearly all actives have a fitted effect of over 60% in size; note: potency is the fitted concentration of half-maximal effect
# Sequence of Cytochrome P450 2C19 (Homo sapiens) (P33261 whole entry, looked up): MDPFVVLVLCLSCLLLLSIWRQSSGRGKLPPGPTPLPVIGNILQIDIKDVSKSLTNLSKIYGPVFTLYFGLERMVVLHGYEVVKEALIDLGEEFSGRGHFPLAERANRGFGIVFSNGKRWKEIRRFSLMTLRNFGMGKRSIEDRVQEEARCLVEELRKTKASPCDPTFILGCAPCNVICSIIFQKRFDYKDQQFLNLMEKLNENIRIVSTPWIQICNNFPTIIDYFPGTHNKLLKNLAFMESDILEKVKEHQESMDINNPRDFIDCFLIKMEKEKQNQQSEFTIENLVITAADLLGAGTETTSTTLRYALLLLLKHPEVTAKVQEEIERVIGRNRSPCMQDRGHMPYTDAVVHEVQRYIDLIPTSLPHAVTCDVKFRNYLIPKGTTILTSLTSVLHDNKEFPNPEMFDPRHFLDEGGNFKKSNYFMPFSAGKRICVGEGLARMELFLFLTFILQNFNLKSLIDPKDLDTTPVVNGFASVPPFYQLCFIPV
# Outline: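 NADPH-dependent conversion of Luciferin-H EGE (10uM, at KM) by 5nM enzyme in 50mM KPO4, 60 min at 37C following 10 min compound preincubation. Stopped with luciferin detection buffer; luminescence read after 20 min.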
smiles,measurement,setting,value
COc1ccc2cc3[n+](cc2c1OC)CCc1cc2c(cc1-3)OCO2,Potency,[1],inactive
same,outcome,[2],inactive
same,outcome,[3],inactive
same,Potency,[4],inactive
same,Potency,[5],inactive
same,Potency,[6],inactive
same,Potency,[7],inactive
same,Potency,[8],inactive
same,caspase-3 activation,[9],0.864%
same,caspase-3 activation,[10],4.12%
same,Potency,[11],inactive
same,outcome,[12],inactive
same,Potency,[13],2.51 µM (active)
same,Potency,[14],inactive
CC[C@H](C)C(=O)O[C@H]1C[C@@H](C)C=C2C=C[C@H](C)[C@H](CC[C@@H]3C[C@@H](O)CC(=O)O3)[C@H]21,outcome,[2],inactive
same,outcome,[3],inactive
same,Potency,[4],inactive
same,Potency,[5],inactive
same,Potency,[6],inactive
same,Potency,[7],inactive
same,Potency,[8],inactive
same,caspase-3 activation,[9],1.47%
same,caspase-3 activation,[10],-1.73%
CC(=O)CC(c1ccccc1)c1c(O)c2ccccc2oc1=O (stereo not drawn),outcome,[15],inactive
same,Potency,[14],inactive
COc1ccc2c(c1)c(CC(=O)OCC(=O)O)c(C)n2C(=O)c1ccc(Cl)cc1,outcome,[15],inactive
same,Potency,[14],inactive
O=S(=O)(O)CCS,outcome,[15],inactive
same,Potency,[14],inactive
CN(CCOc1ccc(CC2SC(=O)NC2=O)cc1)c1ccccn1 (stereo not drawn),Potency,[14],inactive
Nc1nc(N)c2nc(CNc3ccc(C(=O)NC(CCC(=O)O)C(=O)O)cc3)cnc2n1 (stereo not drawn),outcome,[15],inactive
same,Potency,[14],inactive
Cn1c(=O)c2c(ncn2CC(O)CO)n(C)c1=O (stereo not drawn),outcome,[15],inactive
same,Potency,[14],inactive
OC(Cn1cncn1)(Cn1cncn1)c1ccc(F)cc1F,Potency,[14],inactive
CN(C)CCc1c[nH]c2ccc(CS(=O)(=O)N3CCCC3)cc12,outcome,[15],inactive
same,Potency,[14],inactive
CC(C)(Sc1cc(C(C)(C)C)c(O)c(C(C)(C)C)c1)Sc1cc(C(C)(C)C)c(O)c(C(C)(C)C)c1,Potency,[14],inactive
CCCc1cc(C(N)=S)ccn1,Potency,[14],inactive
CN1CCCC(n2nc(Cc3ccc(Cl)cc3)c3ccccc3c2=O)CC1 (stereo not drawn),Potency,[14],inactive
Nc1ccc(S(=O)(=O)Nc2ccccn2)cc1,outcome,[15],inactive
same,Potency,[14],inactive
COc1cnc(NS(=O)(=O)c2ccc(N)cc2)nc1,outcome,[15],inactive
same,Potency,[14],inactive
same,activation,[16],5.32%
CN(Cc1cc(Br)cc(Br)c1N)C1CCCCC1,Potency,[14],inactive
CCCCOc1ccc(CC(=O)NO)cc1,outcome,[15],inactive
same,Potency,[14],inactive
CCCOc1ccc(C(=O)OCCN(CC)CC)cc1N,Potency,[17],inactive
CCCCCCNC(=O)n1cc(F)c(=O)[nH]c1=O,Potency,[14],inactive
CCn1cc(C(=O)O)c(=O)c2cc(F)c(N3CCNCC3)cc21,Potency,[14],inactive
Cc1cccc(N(C)C(=S)Oc2ccc3ccccc3c2)c1,outcome,[12],inactive
same,Potency,[14],inactive
NC(=O)N1c2ccccc2CC(=O)c2ccccc21,Potency,[14],inactive
COc1c(N2CCNC(C)C2)c(F)cc2c(=O)c(C(=O)O)cn(C3CC3)c12 (stereo not drawn),outcome,[15],inactive
same,Potency,[14],inactive
COc1cc(NS(=O)(=O)c2ccc(N)cc2)nc(OC)n1,Potency,[14],inactive
COc1ccc(C(=O)CC(=O)c2ccc(C(C)(C)C)cc2)cc1,outcome,[15],inactive
same,Potency,[14],inactive
CC1=CC(=O)c2ccccc2C1=O,outcome,[12],inactive
same,Potency,[13],7.94 µM (active)
same,Potency,[17],2.51 µM (active)
same,Potency,[14],inactive
NCCCC(O)(P(=O)(O)O)P(=O)(O)O,Potency,[14],inactive
Cc1cccc(Nc2ccncc2S(=O)(=O)NC(=O)NC(C)C)c1,outcome,[12],inactive
same,Potency,[14],inactive
O=C(O)c1cccnc1,outcome,[15],inactive
same,Potency,[14],inactive
C1CCC(C(CC2CCCCN2)C2CCCCC2)CC1 (stereo not drawn),outcome,[12],inactive
same,Potency,[14],inactive
COc1cc([C@@H]2c3cc4c(cc3[C@H](O)[C@H]3COC(=O)[C@H]23)OCO4)cc(OC)c1OC,outcome,[12],inactive
CCCCS(=N)(=O)CCC(N)C(=O)O (stereo not drawn),outcome,[12],inactive
same,Potency,[14],inactive
COC(=O)Nc1nc2ccc(S(=O)c3ccccc3)cc2[nH]1 (stereo not drawn),Potency,[14],inactive
Oc1c(Cl)cc(Cl)c2cccnc12,Potency,[14],inactive
COC(=O)Nc1nc2ccc(Sc3ccccc3)cc2[nH]1,outcome,[15],inactive
same,Potency,[14],inactive
CNNCc1ccc(C(=O)NC(C)C)cc1,activation,[16],9.99%

# — PubChem BioAssay (NCATS)
